# Laboratory results: PubChem BioAssay (NCATS)
# Inconclusive results are not listed. Active and inactive are the calls of the source. The call rests on the fitted dose curve; in most records, active means well fitted inhibition curve with a large enough effect; inconclusive means small, poorly fitted or top-dose-only effect; inactive means flat fitted curve, though single readings scatter.
# Tested on: CRL-7250
# Assay: qHTS assay to identify novel small-molecules to repurpose for Merkel cell carcinoma treatment (AID 1296009); further: nearly all actives have a fitted effect of over 60% in size
# Details: MCC and control cell lines, CellTiter-Glo viability, 72 h; series mostly up to 92 µM; activity change, negative = cytotoxicity: at the top concentration
# Procedure, shortened: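 Cell viability, measured as CellTiter-Glo luminescence, was normalized between DMSO and no-cell wells. The cells had been exposed to 8- or 11-point compound dilutions for 72 hr at 37 degree celsius.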
row,SMILES,outcome
1,CCOC(=O)CSc1nc2c(sc3ccccc32)c(=O)n1CCCN1CCCC1,inactive
2,Cn1c2ccc(NC(=O)c3ccccc3)cc2c(=O)n2nc(C(=O)O)cc12,inactive [at 17.4 µM]
3,CC1CCC23COC(=O)C2=CC(O)CC3C1(C)CCC1=CC(=O)OC1O (stereo unspecified),inactive
4,COc1cc(/C=C/C(=O)O[C@H]2[C@H](O)[C@@H](CO)O[C@@]2(CO)O[C@H]2O[C@H](CO)[C@@H](O)[C@H](O)[C@H]2O)cc(OC)c1O,inactive [at 17.4 µM]
5,CC(=O)O[C@@H]1[C@@H](OC(=O)/C=C/c2ccccc2)[C@@H](OC(C)=O)[C@H](O[C@H]2[C@@H]3C=CO[C@@H](O[C@@H]4O[C@H](CO)[C@@H](O)[C@H](O)[C@H]4O)[C@@H]3[C@@]3(CO)O[C@@H]23)O[C@H]1C,inactive [at 17.4 µM]
6,CC(=O)O[C@@H]1CC2C(C)(C)C(=O)C=C[C@]2(C)C2CC[C@@]3(C)[C@H](c4ccoc4)OC(=O)[C@H]4O[C@]43[C@@]21C (stereo partly specified),inactive [at 17.4 µM]
7,C=C(CO)C(=O)O[C@H]1C[C@@]23O[C@@H]2CC/C(=C/[C@H]2OC(=O)C(=C)[C@H]12)CO[C@H]3O,inactive
8,C=C1CC/C=C(/CO)C(=O)C[C@@H]2[C@@H]1C[C@@]2(C)COC(C)=O,inactive
9,CCC(O)(C(=O)OCc1ccccc1NC(=O)CCC(=O)O)C(C)O (stereo unspecified),inactive
10,CC(C)C1(O)NC(=O)C(CC2(O)c3ccccc3N3C(=O)C(C)(C)NC32)n2c1nc1ccccc1c2=O (stereo unspecified),inactive [at 17.4 µM]
11,CC1=CC(=O)[C@]2(O[C@@H]3O[C@@H](C)[C@H](O)[C@@H](O)[C@H]3O)C=CO[C@@H](O[C@@H]3O[C@H](CO)[C@@H](O)[C@H](O)[C@H]3O)[C@H]12,inactive [at 17.4 µM]
12,C=C(C)C1CCC2(C(=O)O[C@@H]3O[C@H](CO[C@@H]4O[C@H](CO)[C@@H](O)[C@H](O)[C@H]4O)[C@@H](O)[C@H](O[C@@H]4O[C@@H](C)[C@H](O)[C@@H](O)[C@H]4O)[C@H]3O)CCC3(C(=O)O)C(CCC4C5(C)CCC(O)C(C)(C)C5CCC43C)C12 (stereo partly specified),inactive [at 9.27 µM]
13,COC(O)(CC(C)C)C1Oc2cc(C)[nH]c(=O)c2O1 (stereo unspecified),inactive
14,CC(=O)c1cc2c(cc1O)OC(C)(C)C=C2,inactive
15,C[C@@H]1O[C@@H](O[C@H]2[C@H](OC(=O)[C@]34CCC(C)(C)C[C@H]3C3=CCC5[C@@]6(C)C[C@H](O)[C@H](O[C@@H]7O[C@H](C(=O)O)[C@@H](O)[C@H](O)[C@H]7O)[C@@](C)(CO)C6[C@H](O)C[C@@]5(C)[C@]3(C)C[C@H]4O)O[C@@H](CO)[C@@H]2O)[C@H](O)[C@H](O)[C@H]1O[C@@H]1OC[C@@H](O)[C@H](O[C@H]2OC[C@](O)(CO)[C@H]2O)[C@H]1O (stereo partly specified),inactive [at 9.27 µM]
16,COc1cc(CC2COC(c3ccc(OC4OC(CO)C(O)C(O)C4O)c(OC)c3)C2CO)ccc1O (stereo unspecified),inactive [at 17.4 µM]
17,CC(=O)c1ccc(O[C@@H]2O[C@H](CO[C@@H]3OC[C@@H](O)[C@H](O)[C@H]3O)[C@@H](O)[C@H](O)[C@H]2O)cc1,inactive [at 17.4 µM]
18,COc1ccc(OC)c(C2C(C#N)=C(N)Oc3n[nH]c(-c4ccc5ccccc5c4)c32)c1 (stereo unspecified),inactive
19,Cc1[nH]cnc1C1CCN(c2nc3cccc4c3n2CCC4=O)CC1,inactive
20,CC(C)CC(=O)n1cc(C(N)=O)c(=O)cc1C(O)c1ccccc1 (stereo unspecified),inactive
21,CCC(=O)N[C@@H]1Cc2ccccc2[C@H](c2ccccc2)C1,inactive
22,CC(C)=CCC[C@](C)(O[C@@H]1O[C@H](CO[C@@H]2OC[C@@H](O)[C@H](O)[C@H]2O)[C@@H](O)[C@H](O)[C@H]1O)[C@H]1CC[C@]2(C)[C@@H]1[C@H](O)C[C@@H]1[C@@]3(C)CC[C@H](O[C@@H]4O[C@H](CO)[C@@H](O)[C@H](O)[C@H]4O[C@@H]4O[C@H](CO)[C@@H](O)[C@H](O)[C@H]4O)C(C)(C)[C@@H]3CC[C@]12C,inactive [at 17.4 µM]
23,C/C(=C\CCC1(C)C2CCC(C2)C1(C)O)C(=O)O (stereo unspecified),inactive
24,C[C@H](N)C(=O)N[C@@H](Cc1ccc(O)cc1)C(=O)N1CCC[C@H]1C(=O)NCC(=O)N[C@@H](CCCCN)C(=O)N[C@@H](Cc1ccccc1)C(N)=O,inactive [at 9.27 µM]
25,CC1=C[C@@H]2[C@H]3[C@@H]4O[C@@](C)(CC[C@H]4O)[C@H]3CC(=O)[C@]23C(=O)N[C@@H](CC(C)C)[C@@H]3[C@@H]1C,inactive
26,COCCOc1cnc2ccn([C@H](C)c3nnc4c(F)cc(-c5cnn(C)c5)cn34)c(=O)c2c1,inactive
